The nature of assay [1]: SU-DIPG-VI glioma cell viability, MIPE4.0 library, CellTiter-Glo luminescence, qHTS (AID 1347066; cut-off not given, nearly all actives have AC50 up to about 30 µM;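 also: cells exposed to compound for 48 hours before readout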). Particulars: CellTiter-Glo ATP luminescence. (ATP-based viability assays read luminescence as a measure of living cells.)
Assay [2] in a line: inhibitors of Cryptococcus chitosan production, flow cytometry, Cibacron Brilliant Red staining (AID 1347148; call rule not given here;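 also: compound exposure lasted three days at 37 degrees C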). Particulars: Cryptococcus neoformans chitosan, stronger effect = lower value; at 10 µM unless noted. In general terms: A flow cytometer gives signals particle by particle.
The nature of assay [3]: phospholipid biosynthesis inhibitors in animal cells, primary screen, cell-based, LOPAC library, screen 4 (AID 1347384; call rule not given here). Particulars: phospholipid biosynthesis inhibition screen, at 10 µM.
A short description of assay [4]: survival rescue of mitochondrial mutant cells in low glucose, primary screen, MELAS cybrids, Rieske KO mouse fibroblasts, CellTiter-Glo (AID 1508586;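 active = mean z-score across replicates of 1.96 or higher in either the MELAS or the Rieske mutant cell line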;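 also: z relative to plate mean and SD of compound and empty wells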).
Assay [5] addresses NAD(+) hydrolase SARM1 (Homo sapiens) (UniProt Q6SZW1). As to the kind of experiment: SARM1 TIR NADase inhibitors, cell lysate, NAD-Glo luminescence (AID 1508614;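 active = compound whose remaining NAD level is above about 45 nM, limit read from the data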;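 also: higher remaining NAD means stronger inhibition of SARM1 NADase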). Particulars: SAM-TIR HEK293T lysate NADase, at 1 µM, stronger effect = higher value.
The target of assay [6] is Mitogen-activated protein kinase 7 (Homo sapiens) (UniProt Q13164). As to the kind of experiment: ERK5 transactivation activators in reporter cells, primary screen, cell-based, HTS (AID 1508626;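 active = luciferase signal above three times the same-plate solvent-only control wells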;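 also: luciferase driven by Gal4-ERK5 fusion binding five Gal4 sites before minimal TATA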). Particulars: HeLa Gal4-ERK5 transactivation, 18 h, at 5 µM, stronger effect = higher value.
Sequence of Mitogen-activated protein kinase 7 (Homo sapiens) (Q13164 whole entry, looked up, the tested form may be a part): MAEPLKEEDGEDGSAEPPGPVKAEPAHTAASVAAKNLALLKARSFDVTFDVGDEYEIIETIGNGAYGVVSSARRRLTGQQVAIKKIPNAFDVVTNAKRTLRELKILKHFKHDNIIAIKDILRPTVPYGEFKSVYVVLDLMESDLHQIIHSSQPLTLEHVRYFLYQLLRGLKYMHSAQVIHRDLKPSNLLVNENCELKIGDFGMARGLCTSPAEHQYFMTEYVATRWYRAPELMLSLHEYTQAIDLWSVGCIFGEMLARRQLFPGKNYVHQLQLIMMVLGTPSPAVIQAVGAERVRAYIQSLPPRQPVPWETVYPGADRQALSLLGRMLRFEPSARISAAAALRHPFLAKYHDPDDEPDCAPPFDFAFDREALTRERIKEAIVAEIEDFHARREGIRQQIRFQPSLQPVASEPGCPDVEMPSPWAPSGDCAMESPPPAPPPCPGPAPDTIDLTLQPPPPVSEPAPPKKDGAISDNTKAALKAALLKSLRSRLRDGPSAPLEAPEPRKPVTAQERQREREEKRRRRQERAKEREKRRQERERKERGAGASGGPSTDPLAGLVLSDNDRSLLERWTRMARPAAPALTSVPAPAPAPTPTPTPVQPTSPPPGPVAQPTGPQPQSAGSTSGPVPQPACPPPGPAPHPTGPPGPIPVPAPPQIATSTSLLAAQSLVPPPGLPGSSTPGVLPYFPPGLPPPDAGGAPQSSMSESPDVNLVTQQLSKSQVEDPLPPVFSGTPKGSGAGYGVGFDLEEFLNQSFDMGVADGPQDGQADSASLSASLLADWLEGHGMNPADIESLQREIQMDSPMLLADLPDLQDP
Assay [7] can be described thus: viability rescue of complex I mutant cybrids, primary screen, cell-based, galactose medium, ATP luminescence (AID 1645843;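 active = z-score of at least 1.8 in each of two replicates, scored against plate mean and spread of sample wells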;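 also: positive z means more ATP and so rescue of galactose-driven cybrid death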). Particulars: complex I mutant cybrid cells, 72 h, stronger effect = higher value.
A short description of assay [8]: sensitizers of A549 cells to miR-34 induction, primary screen, imaging, A549 dox-inducible miR-34, nuclei and caspase counts (AID 1347080). Particulars: A549 miR-34 inducible, Hoechst nuclei count, 48 h.
Assay [9] is described as follows: SU-DIPG-XXV glioma cell viability, MIPE5.0 library, qHTS (AID 1347068; cut-off not given, nearly all actives have IC50 up to about 30 µM). For orientation: In qHTS, concentration-response curves come from the screen itself.
The nature of assay [10]: JHH-DIPG-1 glioma cell viability, MIPE5.0 library, CellTiter-Glo luminescence, qHTS (AID 1347067; cut-off not given, nearly all actives have AC50 up to about 26 µM;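 also: cells exposed to compound for 48 hours before readout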). Particulars: JHH-DIPG-1 glioma viability, CellTiter-Glo ATP luminescence.
[11] abbreviates: MELAS cybrid survival, CellTiter-Glo 48 h, stronger effect = higher value.
The mark [12] stands for this setting: Rieske KO mouse fibroblast survival, CellTiter-Glo 72 h.
Where [13] appears, read: stronger effect = lower value, cell number ratio, induced over uninduced.
Setting [14] is: measured here: relative caspase fold change +Dox/-Dox.
The mark [15] stands for this setting: measured here: total cells with miR-34 induction, stronger effect = lower value.
Setting [16] is: measured here: total cells without miR-34 induction.

Each structure is given as a SMILES string. Values joined by “and” are separate entries in the source; they are usually repeats but may differ in a detail not shown here. Identical values can stand only once. Inconclusive results are not listed. The source holds several records for some structures; these can differ, active in one and inactive in another. Active and inactive are the calls of the source.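 The calls were made as follows, unless noted: active = compounds whose cell count with miR-34 switched on is under 0.7 times the count with it off; inactive = the rest.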

Sequence of NAD(+) hydrolase SARM1 (Homo sapiens) (Q6SZW1 whole entry, looked up, the tested form may be a part): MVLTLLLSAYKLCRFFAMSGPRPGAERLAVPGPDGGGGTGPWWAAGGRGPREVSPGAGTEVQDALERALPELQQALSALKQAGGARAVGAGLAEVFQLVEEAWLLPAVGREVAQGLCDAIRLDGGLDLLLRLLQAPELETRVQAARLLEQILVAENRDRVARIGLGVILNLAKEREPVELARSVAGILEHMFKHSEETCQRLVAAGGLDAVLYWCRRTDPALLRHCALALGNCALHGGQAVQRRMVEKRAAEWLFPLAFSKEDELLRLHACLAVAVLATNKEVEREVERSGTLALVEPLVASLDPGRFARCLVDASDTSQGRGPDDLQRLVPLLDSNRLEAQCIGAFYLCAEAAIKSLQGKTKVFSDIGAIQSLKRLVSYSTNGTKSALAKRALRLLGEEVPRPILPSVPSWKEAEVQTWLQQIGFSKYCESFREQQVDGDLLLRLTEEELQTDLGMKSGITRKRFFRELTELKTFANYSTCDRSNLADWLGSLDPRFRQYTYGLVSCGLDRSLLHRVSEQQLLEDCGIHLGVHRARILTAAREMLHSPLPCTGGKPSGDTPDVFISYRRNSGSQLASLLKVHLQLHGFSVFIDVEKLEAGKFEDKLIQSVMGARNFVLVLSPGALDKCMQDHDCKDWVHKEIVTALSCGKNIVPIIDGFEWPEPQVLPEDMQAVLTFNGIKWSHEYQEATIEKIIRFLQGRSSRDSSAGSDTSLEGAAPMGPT

For the compound `O=C(O)c1cccnc1Nc1cccc(C(F)(F)F)c1`, the outcome in [1] and in assay [3] was inactive. Besides, the fold fluorescence in assay [2] was 3.63 [at 177.2 µM] (inactive). The z-score in [4] (setting [11]) is -0.334 (inactive) and -0.267 (inactive) and 0.0798 (inactive); in [4] (setting [12]), -0.307 and -0.187 and -0.378; in [7], -0.15 (inactive) and 0.22 (inactive). In addition, in assay [5], the remaining NAD is 10 nM (inactive). Also, in [6], the luciferase signal was 60 AU (inactive).

For `CCN(CC)C(C)CN1c2ccccc2Sc2ccccc21` (stereo not drawn), the fold change in assay [8] (setting [13]) was 1.11 (inactive) and 0.804 (inactive) and 0.894 (inactive); in [8] (setting [14]), 1.02 and 1.63 and 0.788. Moreover, the cell count was 9230 and 7320 and 9620 in assay [8] (setting [15]); 8340 and 9100 and 10800 in assay [8] (setting [16]). Also, the outcome in assay [3] was inactive. The z-score was -0.553 (inactive) in [4] (setting [11]), -0.605 in [4] (setting [12]) and -0.44 (inactive) in [7]. For the same compound, the remaining NAD in assay [5] was 10 nM (inactive). In addition, the luciferase signal in [6] is 36 AU (inactive).

Consider `C[N+](C)(C)CCCCCC[N+](C)(C)C`, for which the fold change is 0.986 (inactive) and 1.01 (inactive) and 0.859 (inactive) in assay [8] (setting [13]); 0.977 and 0.809 and 0.908 in assay [8] (setting [14]). Also, the cell count in assay [8] (setting [15]) was 10300 and 10200 and 8850; in assay [8] (setting [16]), 10500 and 10100 and 10300. Moreover, in [3], the call was inactive. For the same compound, the z-score in assay [4] (setting [11]) is 0.935 (inactive); in assay [4] (setting [12]), 0.174; in [7], 0.205 (inactive) and 0.235 (inactive). Further, the remaining NAD in assay [5] is 10 nM (inactive). In addition, the luciferase signal in assay [6] is 52 AU (inactive).

With `CCCC(C(=O)OCCN(CC)CC)(c1ccccc1)c1ccccc1`, the fold change was 0.769 (inactive) and 0.897 (inactive) and 0.979 (inactive) in assay [8] (setting [13]); 1.28 and 1.07 and 2.3 in assay [8] (setting [14]). For the same compound, the cell count in [8] (setting [15]) is 4500 and 7370 and 10800; in assay [8] (setting [16]), 5860 and 8210 and 11000. Further, the call in assay [3] was inactive. The z-score in assay [4] (setting [11]) is -2.4 (inactive); in [4] (setting [12]), 0.38; in assay [7], -1.28 (inactive). The remaining NAD in assay [5] was 10 nM (inactive). For the same compound, the luciferase signal in assay [6] is 60 AU (inactive).

As for `Cc1nnc(SCC2=C(C(=O)O)N3C(=O)[C@@H](NC(=O)Cn4cnnn4)[C@H]3SC2)s1`, the fold change was 1.03 (inactive) and 0.804 (inactive) and 0.912 (inactive) in assay [8] (setting [13]); 1.87 and 0.957 and 4.16 in assay [8] (setting [14]). Besides, the cell count is 10400 and 8100 and 11000 in assay [8] (setting [15]); 10100 and 12000 in assay [8] (setting [16]). Moreover, the call in assay [3] was inactive. Further, the z-score in assay [4] (setting [11]) was 0.651 (inactive); in assay [4] (setting [12]), 0.288; in assay [7] it was -0.3 (inactive). In addition, in [5], the remaining NAD is 10 nM (inactive). In assay [6], the luciferase signal is 28 AU (inactive).

On to `COc1ccc(CC2c3cc(OC)c(OC)cc3CC[N+]2(C)CCC(=O)OCCCCCOC(=O)CC[N+]2(C)CCc3cc(OC)c(OC)cc3C2Cc2ccc(OC)c(OC)c2)cc1OC` (stereo not drawn), for which the outcome in assay [9] was inactive. Moreover, the z-score was -0.594 (inactive) and -1.25 (inactive) and -0.066 (inactive) in assay [4] (setting [11]); -0.336 and -0.215 and -0.301 in assay [4] (setting [12]); -0.89 (inactive) and 0.01 (inactive) in assay [7]. Besides, the remaining NAD in assay [5] is 10 nM (inactive).

For `Cc1nc2n(c(=O)c1CCN1CCC(c3noc4cc(F)ccc34)CC1)CCCC2`, in assay [1], the outcome was inactive. Also, the z-score in [4] (setting [11]) was 1.35 (inactive) and -1.13 (inactive) and -0.64 (inactive); in [4] (setting [12]), 0.0817 and 0.437 and -0.833; in assay [7] it was -1.22 (inactive) and -0.71 (inactive). The remaining NAD in assay [5] was 10 nM (inactive).

On to `NCCS`, for which the fold change in [8] (setting [13]) is 1.1 (inactive) and 0.868 (inactive) and 0.893 (inactive); in assay [8] (setting [14]), 0.51 and 1.42 and 2.94. In addition, the cell count was 11000 and 8060 and 11500 in assay [8] (setting [15]); 9990 and 9290 and 12900 in assay [8] (setting [16]). Besides, the outcome in assay [3] was inactive. Further, the z-score in [4] (setting [11]) is -0.14 (inactive); in assay [4] (setting [12]), -0.336; in [7], 0.24 (inactive). The remaining NAD in assay [5] is 10 nM (inactive). In assay [6], the luciferase signal was 76 AU (inactive).

On to `COc1cc(C(=O)NS(=O)(=O)c2ccccc2C)ccc1Cc1cn(C)c2ccc(NC(=O)OC3CCCC3)cc12`, for which the call in [10] and in assay [9] was inactive. The z-score in assay [4] (setting [11]) is -0.216 (inactive) and 0.374 (inactive) and -0.157 (inactive); in assay [4] (setting [12]), 0.567 and -0.073 and 0.0854; in assay [7], 1.64 (inactive) and 1.23 (inactive).

As for `CC1(C)O[C@H]2CC(=O)OC[C@]23[C@H]2CC[C@@]4(C)[C@H](c5ccoc5)OC(=O)[C@H]5O[C@]54[C@]2(C)C(=O)C[C@@H]13`, the call in [1] was inactive. Besides, the luciferase signal in assay [6] is 80 AU (inactive).

On to `Cc1ccc(C(=O)Nc2ccc(S(=O)(=O)O)c3cc(S(=O)(=O)O)cc(S(=O)(=O)O)c23)cc1NC(=O)c1cccc(NC(=O)Nc2cccc(C(=O)Nc3cc(C(=O)Nc4ccc(S(=O)(=O)O)c5cc(S(=O)(=O)O)cc(S(=O)(=O)O)c45)ccc3C)c2)c1`, for which the outcome in assay [10], in assay [9] and in assay [3] was inactive. For the same compound, the cell count in assay [8] (setting [16]) is 10200 and 13600 and 11000. Further, the z-score is 0.0857 (inactive) in assay [4] (setting [11]); -0.401 in [4] (setting [12]); 4.14 (active) and 1.81 (inactive) and 0.955 (inactive) in assay [7]. In addition, in assay [5], the remaining NAD is 10 nM (inactive). Further, the luciferase signal in [6] is 48 AU (inactive).

On to `CC(=O)N[C@@H](CS)C(=O)O`, for which the fold change is 1.05 (inactive) and 0.885 (inactive) and 0.922 (inactive) in assay [8] (setting [13]); 0.401 and 1.12 and 0.735 in [8] (setting [14]). The cell count in assay [8] (setting [15]) was 10500 and 7510 and 10400; in assay [8] (setting [16]) it was 9960 and 8480 and 11200. Also, in assay [3], the outcome was inactive. For the same compound, the z-score in assay [4] (setting [11]) is -0.217 (inactive) and 0.201 (inactive); in assay [4] (setting [12]), 0.862 and -0.824; in [7], 0.55 (inactive). In addition, the remaining NAD in assay [5] was 10 nM (inactive). Moreover, the luciferase signal in assay [6] is 40 AU (inactive).

Consider `CC(=O)OC(C)C[N+](C)(C)C` (stereo not drawn), for which the fold change in assay [8] (setting [13]) was 0.996 (inactive) and 0.9 (inactive) and 0.916 (inactive); in assay [8] (setting [14]), 1.55 and 1.24 and 1.41. Besides, the cell count is 9370 and 9670 and 11300 in [8] (setting [15]); 9400 and 10700 and 12300 in [8] (setting [16]). Moreover, the call in [3] was inactive. The z-score in assay [4] (setting [11]) was -0.509 (inactive); in assay [4] (setting [12]), 0.138; in assay [7] it was 0.455 (inactive). Besides, the remaining NAD in assay [5] is 10 nM (inactive). In addition, the luciferase signal in assay [6] was 104 AU (inactive).

As for `CC(=O)OCC1=C(C(=O)O)N2C(=O)[C@@H](NC(=O)Cc3cccs3)[C@H]2SC1`, the fold change is 1.04 (inactive) and 0.943 (inactive) and 0.907 (inactive) in assay [8] (setting [13]); 2.01 and 1.12 and 1.53 in [8] (setting [14]). In addition, the cell count in assay [8] (setting [15]) was 10600 and 8990 and 11000; in [8] (setting [16]) it was 10300 and 9530 and 12100. In assay [3], the result was inactive. Also, the z-score in assay [4] (setting [11]) was -0.988 (inactive); in [4] (setting [12]) it was -1.16; in assay [7], 0.015 (inactive). For the same compound, the remaining NAD in assay [5] is 10 nM (inactive). Also, in assay [6], the luciferase signal was 52 AU (inactive).

`C[C@]12C=CC(=O)C=C1CC[C@H]1[C@@H]3C[C@@H](O)[C@](O)(C(=O)CO)[C@@]3(C)C[C@H](O)[C@@]12F`: the fold change in [8] (setting [13]) is 0.938 (inactive) and 0.869 (inactive) and 0.939 (inactive); in assay [8] (setting [14]), 0.943 and 0.955 and 1.2. In addition, the cell count in assay [8] (setting [15]) is 7680 and 5920 and 7610; in assay [8] (setting [16]), 8190 and 6810 and 8100. The outcome in assay [3] was inactive. In addition, the z-score was 0.162 (inactive) and 0.389 (inactive) in [4] (setting [11]); 0.159 and 0.935 in assay [4] (setting [12]); 2.37 (active) and 0.76 (inactive) in assay [7]. Further, the remaining NAD in assay [5] was 10 nM (inactive). Besides, in assay [6], the luciferase signal was 36 AU (inactive).

Turning to `O=C(O)[C@@H]1[C@H]2C[C@H]3c4[nH]c5ccccc5c4CCN3C[C@@H]2CC[C@@H]1O`, the fold change in [8] (setting [13]) was 0.933 (inactive); in [8] (setting [14]) it was 1.33. Also, the figures for the cell count in assay [8] (setting [15]) and in assay [8] (setting [16]) were 7540 and 8080, respectively.

Source of the values: PubChem BioAssay.
